Reference: PubChem BioAssay AID686979 (National Center for Advancing Translational Sciences (NCATS), 2013)
“And” between values parts separate entries of the source, which are not always exact repeats. Equal entries are not always repeated. The campaign covered roughly 420,000 compounds. About 50,000 (12%) were called active. Where a call stands in place of a potency, no number is given. Another 26% or so got no clear call; they are omitted. Calls come from the whole dose curve; as a rule, active = well fitted inhibition curve with a large enough effect; inconclusive = small, poorly fitted or top-dose-only effect; inactive = flat fitted curve, though single readings scatter. Only a selection was taken, and actives are over-represented in it overall. Where a SMILES comes first, the peptide text is derived from it. [ ]: non-standard residue; d: D form. ξ: configuration not given here. Ac5c = NC1(C(=O)O)CCCC1; ξS = NC(CO)C(=O)O

assay: qHTS for Inhibitors of human tyrosyl-DNA phosphodiesterase 1 (TDP1): qHTS in cells in presence of CPT; conditions: chicken DT40 Tdp1-/-;hTDP1 cells + 20 nM CPT, ATP luminescence, 48 h; series mostly up to 46.2 µM; note: nearly all actives have a fitted effect of over 55% in size
Summary of the method: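 Cell growth measured by CellTiter-Glo luminescence after a minimum 48 h, 37 C compound exposure with 20 nM CPT in Tdp1-knockout DT40 cells stably expressing hTDP1, seeded 400/well; qHTS titration format.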
Potency is the fitted concentration of half-maximal effect.

| SMILES | Potency |
| --- | --- |
| S=c1ccc2ccccc2[nH]1 | 13 µM (active) |
| CC1(C(=O)Nc2cccc3c2CCCC3)CCN1C(=O)C1(c2ccccc2)CC1 (centres undefined) | 16.4 µM (active) |
| COc1ccc(CNC(=O)CCN2C(=O)c3ccccc3C2=O)cc1 | inactive |
| CC1(C)CC(=O)C2=C(C1)Nc1cc(C(=O)c3ccccc3)ccc1NC2c1ccccn1 (centres undefined) | inactive |
| CC(=O)Nc1ccc(S(=O)(=O)NC2(C(F)(F)F)C(=O)NC(C)=C2C#N)cc1 (centres undefined) | inactive |
| Cc1ccc(NC(=S)NCCN2CCOCC2)cc1 | inactive |
| COc1cccc(C(=O)Nc2ccc(N3CCN(C(=O)c4ccco4)CC3)cc2)c1 | 14.6 µM (active) |
| COc1cc2nc(Cl)nc(NCCO)c2cc1OC | inactive |
| COc1ccc2ccn(C)c2c1 | inactive |
| O=C(Cn1nnc(-c2ccc3c(c2)OCO3)n1)NCc1ccco1 | inactive |
| CC(=O)Nc1ccc(Sc2ccccc2C(=O)N2CCCC2)cn1 | inactive |
| Cc1csc(NC(=O)Nc2ccccc2[N+](=O)[O-])n1 | inactive |
| COc1ccc(OC)c(NC(=O)/C=C/c2ccc(C)o2)c1 | inactive |
| COc1ccc(C(=O)COC(=O)Cn2cnc3c2c(=O)n(C)c(=O)n3C)c(OC)c1 | inactive |
| COc1c(C)cc(C(O)c2ncc(-c3cccc(C(F)(F)F)c3)[nH]2)cc1C (centres undefined) | 23.1 µM (active) |
| N#Cc1cccc(CSc2ncnc(N)n2)c1 | inactive |
| Cc1cc([N+](=O)[O-])ccc1NC(=O)C1CCCO1 (centres undefined) | inactive |
| CN1CCN(c2ccc(NC(=O)c3cc(Cl)c4c(c3)OCCO4)cc2)CC1 | inactive |
| COc1ccc(OC)c(C(c2nnnn2C(C)(C)C)N2CCc3ccccc3C2)c1 (centres undefined) | 20.6 µM (active) |
| Cc1ccc(N(C(=O)c2ccc(CN3CCOCC3)o2)C(C(=O)NCCC(C)C)c2cccs2)c(C)c1 (centres undefined) | inactive |
| CN(NC(=O)c1ccccc1F)c1nc(C(F)(F)F)nc2ccccc12 | 0.206 µM (active) |
| Oc1cc2c(cc1O)CN(C(=S)NCCc1ccc(Cl)cc1)CCC2 | 13.3 µM (active) and 7.08 µM (active) |
| COc1ccc2[nH]c3c(C)c4cc[n+](C)cc4c(C)c3c2c1 | 0.259 µM (active) |

| SMILES | Potency |
| --- | --- |
| COc1ccccc1-c1cc(C(F)(F)F)nc(S(=O)(=O)CCCC(=O)Nc2cc(C)ccc2O)n1 | inactive |
| O=C(NC1CCCCC1)c1ccc(Cn2c(SCc3ccccc3)nc3cccnc32)cc1 | inactive |
| Cc1ccccc1NC(=O)C(C)OC(=O)CCC(=O)N(CC(C)C)c1c(N)n(CC(C)C)c(=O)[nH]c1=O (centres undefined) | inactive |
| Cc1c(Cl)cccc1NC(=S)NCC(O)c1ccccc1 (centres undefined) | inactive |
| COc1ccccc1C1C(C(N)=O)=C(C)Nc2nc(CCCO)nn21 (centres undefined) | inactive |
| COc1cc2nc(Cl)nc(NC3CC3)c2cc1OC | 14.1 µM (active) |
| N#Cc1cccc(NC(=O)COC(=O)c2ccccc2C(=O)c2ccc(Cl)c([N+](=O)[O-])c2)c1 | 20.6 µM (active) |
| COC(=O)c1cc(C(=O)CSc2nc(C)cc(C)n2)ccc1O | inactive |
| O=c1c2ccccc2nc2n1C(CSCc1ccccc1)CS2 (centres undefined) | 8.2 µM (active) |
| Cc1cc(C)cc(NC(=O)Cn2c(=O)c3ccccc3n3nncc23)c1 | inactive |
| O=C(COC(=O)c1ccco1)Nc1ccc(Cl)cn1 | inactive |
| OC(COCc1ccco1)CN1CCN(c2ccccc2)CC1 (centres undefined) | inactive |
| CC1CCCCC1NC(=O)CN1CCC(O)(c2ccc3c(c2)OCO3)CC1 (centres undefined) | inactive |
| O=[N+]([O-])c1ccccc1/C=C/CN1CCC(O)CC1 | inactive |
| COc1ccc(C=Nc2cccc3ncccc23)cc1 | inactive |
| CCc1nn(CC(=O)N2CCN(c3cc(C)ccc3C)CC2)c(=O)c2cc3occc3n12 | inactive |
| CCN(CC)C(=O)C1=C(C)N(Cc2ccc(F)cc2)C(=O)C(CC(=O)NC2CCCC2)C1 (centres undefined) | inactive |
| Cc1cccc(N(C)C(=O)c2cc3c(=O)[nH]c4ccc(C)cc4c3s2)c1 | 2.06 µM (active) |
| CCOC(=O)C(CO)NC(=O)C1(NC(C)=O)CCCC1 (centres undefined) (Ac-[Ac5c]-[ξS]-OEt) | inactive |
| S=c1[nH]nc(COc2ccccc2)n1-c1ccccc1 | inactive |
| CCn1cc(CN2CCC(C(=O)Nc3cccc(-c4cccc(Cl)c4)c3)CC2)cn1 | 16.4 µM (active) |
| COCCn1c(SCC(=O)Nc2ccccc2F)nc2c(c1=O)SCC2 | inactive |
| O=S(=O)(NCc1ccccc1Br)c1ccccc1Br | inactive |

| SMILES | Potency |
| --- | --- |
| Cc1ccc(NC(=O)Cn2cnc3nc4c(cc3c2=O)CCCC4)cc1Cl | inactive |
| CCc1ccc(-n2nc(C)c3c(C)cc(=O)n(CC(=O)Nc4ccc(F)cc4C)c32)cc1 | inactive |
| COc1cccc(N(C(=O)CNC(=O)c2ccco2)C(C(=O)NC2CCCCC2)c2cccnc2)c1 (centres undefined) | inactive |
| CC(C)NC(=O)N1CC[C@@]2(CCCN(C(=O)c3cccc(F)c3)C2)C1 | inactive |
| C[C@@H]1NC(=O)[C@@]2(C)[C@@H](c3ccccc3)[C@H]3COc4ccccc4[C@@H]3N2C1=O | inactive |
| Cc1n[nH]c(=O)c2c1nnn2Cc1ccc(F)cc1 | inactive |
| O=C(CCC1CCCN(Cc2ccc(O)c(Cl)c2)C1)NCc1ccccc1F (centres undefined) | inactive |
| CC(C)(C)C(=O)Nc1ccc(-c2cn3cccnc3n2)cc1 | inactive |
| CCN(CC)c1ccc(/C=N/NC(=O)CNC(=O)c2cccs2)cc1 | inactive |
| CCCCCCCCCCOC(=O)C[N+](C)(C)CC1CCCCC1O (centres undefined) | inactive |
| Cc1cccc(C)c1-n1c(C)cc(/C=C2\C(=O)NN(c3ccccc3)C2=O)c1C | inactive |
| COc1cc(OC)c(/C=C/c2ccnc3ccccc23)c(OC)c1 | 10 µM (active) |
| CCOc1ncccc1C(=O)Nc1ccc(S(=O)(=O)Nc2nc(C)cc(C)n2)cc1 | inactive |
| Cc1cc(-c2ccc(C)c(S(=O)(=O)Nc3ccc(S(N)(=O)=O)cc3)c2)on1 | inactive |
| CCc1cc2c(cc3c(=O)n(CC(=O)N4CCN(c5cc(Cl)ccc5C)CC4)nc(CC)n32)s1 | inactive |
| COC(=O)C[C@@H]1C=C[C@@H](NC(=O)c2ccc3c(c2)OCO3)[C@@H](CO)O1 | inactive |
| Cc1ccc(Nc2c(-c3ccc(C)s3)nc3ccccn23)cc1 | 16.4 µM (active) and 20 µM (active) |
| NC(=O)C1CCCN(CC(=O)N2CCN(c3ccccc3)CC2)C1 (centres undefined) | inactive |
| O=C1CC2(CCCC2)C(=O)N1CN1CCN(S(=O)(=O)c2ccc(F)cc2F)CC1 | inactive |
| COc1cccc(CNS(=O)(=O)c2cc3c(cc2C)n(C)c(=O)c(=O)n3C)c1 | inactive |
| Cc1cc(Br)ccc1NC(=O)c1sc2ncn(CC(=O)N3CCN(c4ccccn4)CC3)c(=O)c2c1C | inactive |
| Nc1ccc2c(c1)C(O)c1ccc(Cl)cc1-2 (centres undefined) | inactive |
| CC(=O)NCCC(=O)Nc1nc(C)c(Cc2ccc3c(c2)OCO3)s1 | inactive |
